Assay outcomes: PubChem, National Center for Advancing Translational Sciences (NCATS)
DRV1 agonist – GPR32 (DRV1) agonism, beta-arrestin recruitment; O75388; CHO-K1 GPR32 beta-arrestin PathHunter luminescence, 90 min; zero percent set by DMSO-only wells; activation, % at 76.9 µM; hit rate 2.5% among 48,000;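 active = activation of at least 60% and not above a set upper limit, about 1 call in 100 departs from these limits; inconclusive = activation of 40% to 60%, or above that upper limit; inactive = activation under 40%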; note: 0% is about no effect
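PathHunter enzyme-fragment complementation, CHO-K1 GPR32 stable line; 2,500 cells/well, overnight attach; cpd 90 min 37 °C 5% CO2; detection reagent 1 h RT; chemiluminescence. DMSO = EC0.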
HTT promoter inh – HTT promoter inhibition; HEK293 HTT promoter firefly luciferase reporter, 24 h; AID 1508623; Potency, µM (titrated, usually from 57.5 µM), for inactives: at the highest dose activity change, negative = inhibition, usual class: inhibitors; hit rate 0.93% among 48,000; note: potency is the fitted concentration of half-maximal effect; nearly all actives have a fitted effect of over 50% in size
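Firefly luciferase signal from promoter-reporter HEK293 cells was scaled between vehicle (0%) and zero RLU (-100%). Compounds were tested at final concentrations of up to 57.5 uM over 24 h at 37 degrees C. PTC124 at 50 uM final served as control inhibitor.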
NTMT1 inh – NTMT1 methyltransferase inhibition; Q9BV86; NTMT1 MTase-Glo SAH luminescence, purified enzyme; Potency, µM (series often up to 114 µM), inactives show at the highest dose activity change, negative = inhibition, hits mostly inhibitors; hit rate 2.5% among 59,000; AID 1645870;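 note: potency is the fitted concentration of half-maximal effect; plate controls were DMSO vehicle for no effect and no enzyme for full effect; nearly all actives have a fitted effect of over 65% in size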
Target sequence (Q9BV86 whole entry, looked up): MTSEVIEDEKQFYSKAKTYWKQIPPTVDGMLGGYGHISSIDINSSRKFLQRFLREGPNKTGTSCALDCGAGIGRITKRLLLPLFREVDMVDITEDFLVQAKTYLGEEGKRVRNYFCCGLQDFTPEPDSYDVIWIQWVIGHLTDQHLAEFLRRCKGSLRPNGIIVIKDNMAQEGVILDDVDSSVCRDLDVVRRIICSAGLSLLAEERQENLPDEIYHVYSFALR
HTT-AS act – activates huntingtin-antisense promoter activity. HEK293 HTT-AS promoter firefly luciferase reporter, 24 h; response scale: percent change from vehicle, -100% = no light. Potency, µM (top dose mostly 57.5 µM), without a hit: at the highest dose activity change, positive = activation, hits mostly activators. hit rate 0.24% among 48,000. AID 1508624; note: potency is the fitted concentration of half-maximal effect; nearly all actives have a fitted effect of over 55% in size
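HEK293 cells carrying firefly luciferase reporters were seeded at 2,500 per well in Opti-MEM and cultured for 24 h. They were then treated with compounds at up to 57.5 uM final for 24 h at 37 degrees C before Dual-Glo luminescence readout.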
Numbers without * were called inactive; ? = inconclusive; . = no result shown; ! = a repeat was not active; [ ] = dose if it differs, or a comment. Compounds with a hit are over-represented: about 4.6% of the library has one in this group of screens. Unless noted, calls come from the whole dose curve; as a rule, active = well fitted curve in the direction sought with a large enough effect; inconclusive = small, poorly fitted or top-dose-only effect, or another doubt; inactive = no such curve, though single readings can be large; an effect the other way counts as inactive or inconclusive.

SMILES | DRV1 agonist | HTT promoter inh | NTMT1 inh | HTT-AS act
Cc1nc2cccnc2n1-c1cccc(C(=O)N2CCN(c3ccc(Cl)cc3)CC2)c1 | 46 | 10µM* | -6% | -45%
Cc1cc(F)ccc1NC(=O)c1csc2c1CCC(C)C2 (stereo not given) | -6 | 53% | 0% | 3.2µM*
COc1ccc(C(=O)Nc2cccc(OCc3cc(=O)n4c5c(sc4n3)CCCC5)c2)cc1OC | 63* | 2% | 11% | 12%
CCC1CCCCN1CCCNC(=O)c1cc2c(Cl)nc3ccc(C)cc3c2s1 (stereo not given) | -6 | -24% | 28µM* | -29%
Cn1ncc2cc(-c3cnc(N)c(Cl)c3N3CCC4(CCNC4=O)CC3)ccc21 | . | . | -6% | .
CC1CCc2c(sc(NC(=O)CCCOc3ccccc3)c2C(N)=O)C1 (stereo not given) | 96* | 1% | -4% | -1%
O=S(=O)(Nc1ccc2ccccc2c1)c1ccc(NCc2ccc(Br)cc2O)cc1 | . | . | 8%[57.5 µM] | .
CCNC(=O)C1CCC(C(=O)Nc2ccc([S+](=O)([O-])Nc3nccs3)cc2)CC1 (stereo not given) | . | . | 7% | .
C=CCN1C[C@H](C(=O)N(CCCN(C)C)C(=O)NCC)CC2c3cccc4[nH]cc(c34)C[C@H]21 (stereo not given in full) | . | . | 0% | .
CN(CC[C@@H](Oc1ccc(C(F)(F)F)cc1)c1ccccc1)CC(=O)O | -2 | . | . | .
CCOC(=O)C(CC)Sc1ncnc2sc3c(c12)CCCC3 (stereo not given) | 47 | -20% | 6% | -29%
Cc1ccccc1NS(=O)(=O)c1ccc2[nH]cc(C(=O)NC3CCCCC3)c(=O)c2c1 | -9 | ? | -17% | -33%
CC1=C(c2ccc(C(C)C)cc2)S(=O)(=O)N=C1N1CCC(C(=O)Nc2ccc(C)cc2)CC1 | ? | -27% | -13% | -30%
CCN(c1cccc(C)c1)S(=O)(=O)c1ccc2[nH]cc(C(=O)NCCCOC)c(=O)c2c1 | 97* | ? | -1% | -29%
Cc1ccc(Cl)cc1NC(=O)c1ccc2snnc2c1 | 85* | -10% | 0% | -17%
COc1ccc(OC)c(-c2cc(C(=O)Nc3cnn(Cc4ccc(Cl)cc4Cl)c3)no2)c1 | 91* | . | . | .
O=C(O)c1cc(-c2c(-c3ccccc3)nn3ccccc23)n[nH]c1=O | . | . | -6%[57.5 µM] | .
COc1ccc(C2Nc3ccccc3C(=O)N2Cc2ccc3c(c2)OCO3)cc1COc1c(C)cc(NC(C)=O)cc1C (stereo not given) | . | . | 1% | .
COc1ccc(C)cc1NC(=O)CCS(=O)(=O)c1cc2c3c(c1)CCN3C(=O)CC2 | -5 | -6% | 45µM* | 6%
Cc1ccc(S(=O)(=O)Nc2cncc(C(=O)Nc3nc(-c4ccccc4)cs3)c2)cc1 | . | . | -12% | .
CCc1ccccc1NC(=O)Cn1nc(C(F)(F)F)c2c1CCC2 | -7 | 10% | -2% | -13%
O=C(Nc1ccc(Cl)c(Cl)c1)N1CCN(c2ccncc2)CC1 | . | . | -4% | .
CCCCNC(=O)CN1CCN(c2ncc(NC(=O)c3ccc(Cl)cc3)cc2C(=O)O)CC1 | 11 | -17% | 40µM* | -11%
CC(=O)Nc1ccc(NC(=O)c2nc(SCc3ccccc3C)ncc2Cl)cc1 | 65* | -7% | -6% | -16%
Cc1cc(C)cc(NS(=O)(=O)c2ccc3[nH]cc(C(=O)NC4CCCCC4)c(=O)c3c2)c1 | 110* | -30% | -15% | -44%
SMILES | DRV1 agonist | HTT promoter inh | NTMT1 inh | HTT-AS act
O=C(NCCc1ccccc1)c1ccc2nc(N3CCCCC3)sc2c1 | -7 | ? | ? | -43%
N#Cc1cnc2c(Cl)cc(NCc3cn(CCN4CCCCCC4)nn3)cc2c1Nc1ccc(F)c(Cl)c1 | . | . | 10µM* | .
CCCOc1cccc(C(=O)Nc2cccc3cccnc23)c1 | -6 | -1% | 9% | 29%
CCc1ccc(S(=O)(=O)Nc2ccc3oc(C)c(C(=O)OCCOC)c3c2)cc1 | 64* | . | . | .
CCCCn1c(-c2ccc(C)cc2)c(C)n2c3c(=O)n(C)c(=O)n(C)c3nc12 | 85* | -27% | ? | -2%
CC(C)C(=O)Oc1ccc(CO)cc1[C@H](CCN(C(C)C)C(C)C)c1ccccc1 | . | -5% | 22µM*! | -11%
Cc1ccc(C(C)(C)C)c(OCC(=O)NCCc2nc3ccccc3[nH]2)c1 | 61* | 4% | 1% | -13%
CC(=O)Nc1ccc(S(=O)(=O)NCc2cccn2Cc2cccc(C)c2)cc1 | 88* | -22% | -2% | -16%
CCOc1ccc(-c2nc(CSCC(=O)NCc3ccc(C)cc3)c(C)o2)cc1 | -9 | 7.1µM* | 79µM* | -77%
